The other results are listed elsewhere or left out. Active and inactive are the calls of the source.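 Rule for the calls: active = compounds that showed inhibition of Dyrk1a and received a fitted potency; inactive = compounds that showed no inhibition.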

This assay has as its target Dual specificity tyrosine-phosphorylation-regulated kinase 1A (Homo sapiens) (UniProt Q13627). Nature of the assay: Kinase Inhibition Study on Inhibitors of Dyrk1a (Reaction Biology data). To be noted: Reaction Biology kinase assay, 10 uM ATP. From the text:
NIH Molecular Libraries Probe Production Centers Network [MLPCN] NIH Chemical Genomics Center [NCGC] MLPCN Grant: 1R03MH084827-01 Assay Submitter (PI): Tom Misteli NCGC Assay Overview: Alternative splicing of pre-mRNAs plays a major role in the regulation of eukaryotic gene expression. Alternative splicing is now thought to be one of the primary reasons for the complexity of higher organisms leading to an average of three protein isoforms per gene. Aberrant splicing can lead to a number of diseases and is known to play a role in rare genetic diseases such as progeria syndrome. Hutchinson-Gilford Progeria Syndrome (HGPS) is a pediatric premature aging disease caused by a spontaneous mutation in the lamin A/C (LMNA) gene due to a single point mutation in the lamin A gene effecting 1 in 4 million people. To identify both specific splicing modulators of the lamin A gene as well as general splicing modulators, a cell-based HTS assay was developed using a minigene reporter system (AIDs, 1459 & 1487). […] The Clk family is part of the CMGC group of protein kinases which includes Dyrks and are essential kinases found in all eukaryotes. […] This AID is to summarize the activity of these analogs in Dyrk1a.
All kinase reactions were performed using 10 uM ATP in the assay. 100% activity was taken from kinase reactions with DMSO alone (the vehicle used for compound stock solutions).
Take `CC(Nc1ncnc2ccc(-c3ccc4c(c3)OCO4)cc12)c1ccco1` (centres undefined): the Potency is 5.6 µM (active). Under `CN(Cc1cncn1C)c1ncnc2ccc(-c3ccc4c(c3)OCO4)cc12` stands 2.45 µM (active); under `c1nc(N2CCOCC2)c2cc(-c3ccc4c(c3)OCO4)ccc2n1`, 0.723 µM (active). Under `c1coc(CCNc2ncnc3ccc(-c4ccc5c(c4)OCO5)cc23)c1` stands 0.074 µM (active).

For the origin of these results see PubChem BioAssay AID504424 (National Center for Advancing Translational Sciences (NCATS), 2011).
